Laboratory results reported in PubChem BioAssay.
For some of these results: Measured potencies and affinities stand elsewhere. Active and inactive are the calls of the source. Unless noted, no rule for the calls is given here.

Experiments:
[1] = antimalarial activity against Dd2 strain (AID 2302;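 active = growth inhibition above 50% at the single 2 µM test dose, taken to imply half-maximal potency below 2 µM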;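 also: 0% = DMSO untreated growth and 100% = chloroquine plus artemisinin killed control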); settings: P. falciparum Dd2 in RBCs, LDH growth readout, 72 h; at 2 µM; hits give high values
[2] = human hepatoma cell viability loss – ATP luminescence, cytotoxicity control for P. falciparum antimalarial project, primary screen (AID 2303;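 active = inhibition above 50%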;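 also: 0% = DMSO wells and 100% = digitonin-killed cells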); settings: HepG2 viability, 24-48 h, at 10 µM, hits give high values
[3] = molecular target: L-lactate dehydrogenase (Plasmodium falciparum (isolate CDC / Honduras)) (UniProt Q27743); test: PfLDH activity inhibition – cell lysate, 3D7 strain, counter-screen for P. falciparum growth inhibition project (AID 2304);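 also: 0% = vehicle and 100% = reference inhibitor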; settings: P. falciparum 3D7 crude extract, LDH APAD/NBT absorbance; at 2 µM; hits give high values
[4] = inhibition of 3D7 malaria parasite growth – strain 3D7 (AID 2306);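 also: 0% = DMSO wells and 100% = chloroquine plus artemisinin control wells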; settings: P. falciparum 3D7 erythrocytic growth, LDH absorbance, 72 h; at 2 µM; hits give high values
[5] = molecular target: Calcium-dependent protein kinase 1 (Plasmodium falciparum (isolate 3D7)) (UniProt P62344); test: PfCDPK1 kinase inhibitors, biochemical, TCAMS library (AID 1159585; cut-off not given, nearly all actives have IC50 up to about 0.98 µM;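 also: inhibitors leave more ATP so luminescence rises with inhibition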); settings: recombinant PfCDPK1, Kinase-Glo ATP depletion luminescence
[6] = molecular target: Plasmodium falciparum protein kinase 6 (PK6, PF3D7_1337100) (UniProt Q8IDW1); test: PfPK6 kinase inhibitors, biochemical, TCAMS library (AID 1159586); settings: recombinant PfPK6, Kinase-Glo ATP depletion luminescence
[7] = molecular target: Protein kinase 7 (PK7), Plasmodium falciparum 3D7 (PF3D7_0213400) (UniProt Q7YTF7); test: inhibition of Plasmodium PK7 catalytic activity – biochemical, TCAMS antimalarial set, Kinase-Glo luminescence (AID 1159587); settings: recombinant PfPK7, Kinase-Glo ATP depletion luminescence
[8] = molecular target: Calcium-dependent protein kinase 4 (Plasmodium falciparum (isolate 3D7)) (UniProt Q8IBS5); test: PfCDPK4 kinase inhibitors, biochemical, TCAMS library (AID 1159588; cut-off not given, nearly all actives have IC50 up to about 0.91 µM); settings: recombinant PfCDPK4, Kinase-Glo ATP depletion luminescence
Calcium-dependent protein kinase 4 (Plasmodium falciparum (isolate 3D7)), sequence (Q8IBS5 whole entry, looked up): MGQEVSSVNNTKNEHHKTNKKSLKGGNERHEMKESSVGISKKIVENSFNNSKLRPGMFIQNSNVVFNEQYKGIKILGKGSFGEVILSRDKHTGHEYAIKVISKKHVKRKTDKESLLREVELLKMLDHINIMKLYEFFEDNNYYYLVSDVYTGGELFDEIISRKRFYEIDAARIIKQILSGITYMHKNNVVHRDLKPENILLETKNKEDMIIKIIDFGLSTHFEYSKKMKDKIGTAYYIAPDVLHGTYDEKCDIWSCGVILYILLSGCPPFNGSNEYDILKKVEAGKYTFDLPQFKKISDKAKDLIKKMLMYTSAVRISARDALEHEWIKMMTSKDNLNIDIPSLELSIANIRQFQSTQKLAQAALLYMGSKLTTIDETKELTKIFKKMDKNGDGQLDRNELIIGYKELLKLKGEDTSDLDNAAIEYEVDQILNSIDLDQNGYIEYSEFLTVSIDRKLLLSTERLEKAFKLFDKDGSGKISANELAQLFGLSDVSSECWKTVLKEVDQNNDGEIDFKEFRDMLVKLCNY

L-lactate dehydrogenase (Plasmodium falciparum (isolate CDC / Honduras)), sequence (Q27743 whole entry, looked up): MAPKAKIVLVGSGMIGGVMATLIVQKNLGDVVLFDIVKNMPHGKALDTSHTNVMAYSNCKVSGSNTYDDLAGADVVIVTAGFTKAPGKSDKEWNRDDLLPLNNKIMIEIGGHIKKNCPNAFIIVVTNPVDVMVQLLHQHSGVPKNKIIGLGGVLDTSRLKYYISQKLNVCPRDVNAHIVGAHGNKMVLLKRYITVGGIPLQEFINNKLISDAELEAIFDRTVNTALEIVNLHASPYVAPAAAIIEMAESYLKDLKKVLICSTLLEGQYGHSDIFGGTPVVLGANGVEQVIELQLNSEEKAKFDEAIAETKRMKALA
Calcium-dependent protein kinase 1 (Plasmodium falciparum (isolate 3D7)), sequence (P62344 whole entry, looked up): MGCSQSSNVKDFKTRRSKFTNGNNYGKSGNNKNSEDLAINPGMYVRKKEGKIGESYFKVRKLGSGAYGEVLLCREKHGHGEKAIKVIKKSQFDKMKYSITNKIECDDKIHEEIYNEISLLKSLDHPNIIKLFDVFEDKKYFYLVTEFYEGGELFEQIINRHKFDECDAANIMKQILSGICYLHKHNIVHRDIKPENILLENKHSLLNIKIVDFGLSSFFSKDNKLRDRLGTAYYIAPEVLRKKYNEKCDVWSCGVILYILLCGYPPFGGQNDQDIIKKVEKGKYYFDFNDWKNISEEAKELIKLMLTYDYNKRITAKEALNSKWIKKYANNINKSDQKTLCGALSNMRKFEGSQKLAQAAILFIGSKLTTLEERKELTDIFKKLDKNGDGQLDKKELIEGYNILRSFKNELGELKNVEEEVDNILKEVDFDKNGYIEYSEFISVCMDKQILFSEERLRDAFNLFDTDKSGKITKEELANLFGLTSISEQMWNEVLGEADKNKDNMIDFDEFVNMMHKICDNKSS
Protein kinase 7 (PK7), Plasmodium falciparum 3D7 (PF3D7_0213400), sequence (Q7YTF7 1-343): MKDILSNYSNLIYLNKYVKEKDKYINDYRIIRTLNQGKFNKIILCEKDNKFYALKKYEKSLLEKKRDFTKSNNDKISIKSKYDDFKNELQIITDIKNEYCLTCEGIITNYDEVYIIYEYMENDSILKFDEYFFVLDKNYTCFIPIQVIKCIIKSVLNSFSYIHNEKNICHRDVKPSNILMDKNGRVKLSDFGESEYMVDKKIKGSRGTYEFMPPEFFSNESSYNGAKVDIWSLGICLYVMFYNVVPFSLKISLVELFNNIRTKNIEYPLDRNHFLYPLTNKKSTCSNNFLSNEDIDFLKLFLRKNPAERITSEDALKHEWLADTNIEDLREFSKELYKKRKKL
Plasmodium falciparum protein kinase 6 (PK6, PF3D7_1337100), sequence (Q8IDW1 1-305): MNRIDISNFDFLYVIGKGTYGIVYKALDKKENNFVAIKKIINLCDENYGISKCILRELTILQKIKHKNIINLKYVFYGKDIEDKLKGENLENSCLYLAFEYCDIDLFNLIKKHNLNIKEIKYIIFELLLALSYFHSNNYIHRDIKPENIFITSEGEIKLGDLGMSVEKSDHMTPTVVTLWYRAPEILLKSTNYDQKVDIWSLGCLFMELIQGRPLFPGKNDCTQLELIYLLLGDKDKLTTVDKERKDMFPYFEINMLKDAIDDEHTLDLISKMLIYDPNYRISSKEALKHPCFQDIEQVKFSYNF

CN1CCN(c2ccc3nc(-c4ccc(Cc5cc(Cl)ccc5OCc5ccccc5)o4)[nH]c3c2)CC1
inactive: inhibition [2] 27% | inhibition [3] 2% | outcome [5] | outcome [6] | outcome [7] | outcome [8]
active: growth inhibition [1] 79% | growth inhibition [4] 102%

CC[C@H]1CN(Cc2ccco2)CC[C@H]1CCCc1ccnc2ccc(O)cc12
inactive: growth inhibition [1] 14% | inhibition [2] 31% | inhibition [3] -1% | outcome [5] | outcome [6] | outcome [7] | outcome [8]
active: growth inhibition [4] 93%

N#Cc1cccc(NC(=O)c2ccc(S(=O)(=O)NCC3CCCN3CC3CCCCC3)cc2)c1 (stereo not given)
active: growth inhibition [4] 88%
inactive: growth inhibition [1] 18% | inhibition [2] 25% | inhibition [3] 4% | outcome [5] | outcome [6] | outcome [7] | outcome [8]

COc1cc2c(cc1N1C[C@@H](C)N[C@@H](C)C1)N(C(=O)c1ccc(-c3ccc(-c4ncc[nH]4)cc3C)cc1)CC2
inactive: inhibition [2] 7% | inhibition [3] -2% | outcome [5] | outcome [6] | outcome [7] | outcome [8]
active: growth inhibition [1] 58% | growth inhibition [4] 98%

CC(=O)Nc1cccc(-c2cnc(N)c3cc(-c4ccc5c(c4)OCO5)ccc23)c1
inactive: inhibition [3] -4% | outcome [5] | outcome [6] | outcome [7] | outcome [8]
active: growth inhibition [1] 93% | inhibition [2] 100% | growth inhibition [4] 99%

NCCCCNc1cc(-c2ccnc(Nc3cccc(Cl)c3)n2)ccn1
inactive: inhibition [2] 46% | inhibition [3] 1% | outcome [5] | outcome [6] | outcome [7] | outcome [8]
active: growth inhibition [1] 91% | growth inhibition [4] 94%

O=C(Nc1cccc(C(F)(F)F)c1)c1cccc(S(=O)(=O)NCC2CCCN2CC2CCCCC2)c1 (stereo not given)
inactive: growth inhibition [1] 2% | inhibition [2] 6% | inhibition [3] 0% | outcome [5] | outcome [6] | outcome [7] | outcome [8]
active: growth inhibition [4] 97%

CCCc1cc(OC)c(CC2c3cccc(O)c3CCN2C)cc1OC (stereo not given)
inactive: inhibition [2] 3% | inhibition [3] 0% | outcome [5] | outcome [6] | outcome [7] | outcome [8]
active: growth inhibition [1] 99% | growth inhibition [4] 100%

COc1ccc2nc(NC3=NC4(c5ccccc5)N=C(Nc5nc6ccc(OC)cc6[nH]5)NC4(c4ccccc4)N3)[nH]c2c1 (stereo not given)
inactive: inhibition [2] -5% | inhibition [3] -6% | outcome [5] | outcome [6] | outcome [7] | outcome [8]
active: growth inhibition [1] 85% | growth inhibition [4] 100%

Cc1nn(-c2ccccc2)nc1C(=O)NC1CCN(CCNC(=O)c2ccc(Cl)c(Cl)c2)CC1
active: growth inhibition [4] 89%
inactive: growth inhibition [1] 5% | inhibition [2] 15% | inhibition [3] 0% | outcome [5] | outcome [6] | outcome [7] | outcome [8]

O=C(NCCCCN1CCC(c2c[nH]c3ccc(-c4ccccc4)cc23)CC1)c1ccc(-c2ccccc2)cc1
active: growth inhibition [4] 97%
inactive: growth inhibition [1] 40% | inhibition [2] 48% | inhibition [3] 3% | outcome [5] | outcome [6] | outcome [7] | outcome [8]

COc1ccc(Nc2nccc(N3CCC(NC(=O)c4cccc(NC(C)=O)c4)C3)n2)cc1 (stereo not given)
inactive: inhibition [2] -3% | inhibition [3] -5% | outcome [5] | outcome [6] | outcome [7] | outcome [8]
active: growth inhibition [1] 84% | growth inhibition [4] 92%

CCOc1cc(NCCSCc2nc[nH]c2C)nc2ccccc12
inactive: growth inhibition [1] 10% | inhibition [2] 4% | inhibition [3] 1% | outcome [5] | outcome [6] | outcome [7] | outcome [8]
active: growth inhibition [4] 92%

NCCC(=O)Nc1ccc(-c2cnc3[nH]cc(-c4ccc(C(=O)O)cc4)c3c2)cn1
inactive: inhibition [2] -8% | inhibition [3] 3% | outcome [5] | outcome [6] | outcome [7] | outcome [8]
active: growth inhibition [1] 67% | growth inhibition [4] 99%

CC(C)(C)c1ccc(S(=O)(=O)Nc2ccccc2Cn2nc(N3CCNCC3)ccc2=O)cc1
active: growth inhibition [1] 97% | growth inhibition [4] 98%
inactive: inhibition [2] -5% | inhibition [3] 2% | outcome [5] | outcome [6] | outcome [7] | outcome [8]

COc1ccc(NC(=O)Nc2cccc(-c3ccc(-c4nc5ccc(C(F)(F)F)cc5[nH]4)cc3)c2)cc1
inactive: growth inhibition [1] 29% | inhibition [2] 46% | inhibition [3] 6% | outcome [5] | outcome [6] | outcome [7] | outcome [8]
active: growth inhibition [4] 101%

C=C[C@]1(C)C[C@@H](OC(=O)NC(=O)CCCS(=O)(=O)c2nnc(C)s2)[C@]2(C)[C@H](C)CC[C@]3(CCC(=O)[C@H]32)[C@@H](C)[C@@H]1O
active: growth inhibition [1] 97% | growth inhibition [4] 94%
inactive: inhibition [2] -9% | inhibition [3] -7% | outcome [5] | outcome [6] | outcome [7] | outcome [8]

Fc1cccc(Nc2nc(NCCc3ccc(Cl)cc3)nc(Nc3cccc(F)c3)n2)c1
active: growth inhibition [4] 93%
inactive: growth inhibition [1] 30% | inhibition [2] -3% | inhibition [3] 6% | outcome [5] | outcome [6] | outcome [7] | outcome [8]

CCc1ccc(-c2nc3cc(NC(=O)c4cc([N+](=O)[O-])cc([N+](=O)[O-])c4)ccc3o2)cc1
active: growth inhibition [4] 93%
inactive: growth inhibition [1] 12% | inhibition [2] 12% | inhibition [3] 2% | outcome [5] | outcome [6] | outcome [7] | outcome [8]

Cc1[nH]c(C)c(-c2ccc(-c3ccc(Cl)cc3)cc2)c(=O)c1Cl
active: growth inhibition [1] 96% | growth inhibition [4] 96%
inactive: inhibition [2] -9% | inhibition [3] -6% | outcome [5] | outcome [6] | outcome [7] | outcome [8]
